Counter-ions that a name gives are not always drawn.
The compounds below were run on HEK293FT dCK*-IKZF1 (assay: relative growth recovery (pomalidomide 10 uM = 100%, DMSO = 0%); higher = more growth rescue (IKZF1 fusion degradation)). Settings: compound concentration: 5 uM; AraC concentration: 0.3 uM; overnight pretreatment + 4 days AraC.
How it was run: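 HEK293FT cells stably expressing an engineered deoxycytidine kinase–IKZF1 fusion were seeded at 300 per well in 384-well plates and given 5 μM compound 2 h later. After overnight incubation at 37 °C, a nucleoside suicide substrate at 0.3 μM was added with medium for 4 days, and on day 5 Hoechst 33342-stained nuclei were counted by whole-well imaging. Growth recovery was normalised per plate between a reference degrader and vehicle, set to 100% and 0% respectively, and the values are means of duplicates run on different days.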

SMILES	relative growth recovery
COc1cc(CN(CCN)C(=O)c2cccs2)ccc1OCc1ccccc1	0.355%
CC(=O)Oc1ccccc1C(=O)Nc1ncc([N+](=O)[O-])s1 [Nitazoxanide]	1.91%
Oc1cc2c(cc1O)[C@@H]1c3ccc(O)c(O)c3OC[C@]1(O)C2 [Hematoxylin (Hydroxybrazilin)]	-1.47%
Oc1c(Cl)cc(Cl)c2cccnc12	-0.1%
OC(c1cc(C(F)(F)F)nc2c(C(F)(F)F)cccc12)C1CCCCN1 (stereo not drawn) [Mefloquine HCl]	-6.05%
OCCN1CCN(CCCN2c3ccccc3Sc3ccc(Cl)cc32)CC1	4.08%
NC(=O)c1ccc[n+]([C@@H]2O[C@H](COP(=O)(O)OP(=O)(O)OC[C@H]3O[C@@H](n4cnc5c(N)ncnc54)[C@H](O)[C@@H]3O)[C@@H](O)[C@H]2O)c1	1.08%
COc1cnc(NS(=O)(=O)c2ccc(N)cc2)nc1	-3.84%
CC[C@@]1(O)C(=O)OCc2c1cc1n(c2=O)Cc2cc3c(N)cccc3nc2-1 [9-aminocamptothecin]	-12.4%
Clc1ccc(COC(Cn2ccnc2)c2ccc(Cl)cc2Cl)c(Cl)c1 (stereo not drawn)	-6.23%
COc1ccc(-c2ccc3c(N4CCOCC4)nc(N4C[C@@H](C)O[C@@H](C)C4)nc3n2)cc1CO	-6.47%
Cc1cccc(CCN2CCC(C(=O)c3ccc(NS(C)(=O)=O)cc3)CC2)n1	-0.45%
C=C1/C(=C\C=C2/CCC[C@]3(C)[C@@H]([C@H](C)/C=C/C=C/C(O)(CC)CC)CC[C@@H]23)C[C@@H](O)C[C@@H]1O [Seocalcitol]	6.88%
COC(=O)Nc1nc2cc(C(=O)c3ccccc3)ccc2[nH]1 [Mebendazole]	-10.7%
CCN(CC)CCCN(c1ccccc1)C1Cc2ccccc2C1 [aprindine]	1.23%
COc1ccc(NS(=O)(=O)c2ccc(N)cc2)nn1	-1.8%
N#Cc1ccc(O[C@H]2CC[C@H](NC(=O)c3ccc(N4CCC(CN5CCN(c6cc7c(cc6F)C(=O)N(C6CCC(=O)NC6=O)C7=O)CC5)CC4)nn3)CC2)cc1Cl (stereo partly drawn)	-0.69%
CC(C)(C)c1cc(O)c(C(C)(C)C)cc1O	-0.575%
CC(CNC1CCCCC1)OC(=O)c1ccccc1 (stereo not drawn) [hexylcaine]	-0.215%

SMILES	relative growth recovery
C=C1/C(=C\C=C2/CCC[C@]3(C)[C@@H]([C@H](C)/C=C/[C@H](C)C(C)(C)O)CC[C@@H]23)C[C@@H](O)C[C@@H]1O [Ercalcitriol]	6.62%
CC1(C)C(/C=C/C=C/C=C/C=C2/N(CCCCS(=O)(=O)[O-])c3ccc4ccccc4c3C2(C)C)=[N+](CCCCS(=O)(=O)[O-])c2ccc3ccccc3c21 [Cardiogreen]	0.4%
Cc1ccc2c(Cl)cc(Cl)c(O)c2n1	0.855%
O=c1c(O)c(-c2ccc(O)c(O)c2)oc2cc(O)cc(O)c12 [quercetin]	-2.98%
Oc1c(Cl)cc(Cl)cc1Sc1cc(Cl)cc(Cl)c1O	-1.73%
O=C1Nc2ccc(I)cc2/C1=C/c1cc(Br)c(O)c(Br)c1	-2.06%
O=C1NCN(c2ccccc2)C12CCN(CCCC(c1ccc(F)cc1)c1ccc(F)cc1)CC2 [Fluspirilene]	-0.815%
Cc1ccc(S(=O)(=O)c2ccc([N+](=O)[O-])o2)cc1	-12.9%
CC(C)(C)c1ccc(-c2nc3cccc(N4CCN(Cc5ccc6nccnc6c5)CC4)c3[nH]2)cc1	9.79%
O=C1Nc2c(ccc(Cl)c2Cl)C1=NO	-2.38%
O=c1c(-c2ccccc2)c1-c1ccccc1 [diphencyprone]	-11.2%
CN(C)CC/C=C1\c2ccccc2CSc2ccccc21 [dosulepin]	-1.36%
Nc1ncn([C@@H]2O[C@H](CO)[C@@H](O)[C@H]2O)c(=O)n1	-5.21%
O=c1oc(-c2ccc(C(F)(F)F)cc2)nn1Cc1cc(Cl)ccc1O	-5.1%
OC1(c2ccc(Cl)c(C(F)(F)F)c2)CCN(CCCC(c2ccc(F)cc2)c2ccc(F)cc2)CC1	-5.21%
Cn1c(NCCN(CCO)CCCc2ccc([N+](=O)[O-])cc2)cc(=O)n(C)c1=O [nifekalant]	3.56%
CN(C)CC(O)Cn1c2ccc(Br)cc2c2cc(Br)ccc21 (stereo not drawn) [wiskostatin]	-2.88%
NCCNc1ccc(NCCN)c2c1C(=O)c1ccncc1C2=O.O=C(O)/C=C\C(=O)O.O=C(O)/C=C\C(=O)O [Pixantrone (dimaleate)]	-1.7%
CN(C)c1ccc(/C=C2\C(=O)Nc3ccccc32)cc1	2.52%

Source: the supplement of paper PMC12340641
